The list is not random: actives were taken first. Their share in the collection is about 6.3%.
HepG2 viability – qHTS for Inhibitors of TGF-b: Cytotox Counterscreen. hit rate 0.76% among 410,000. HepG2 CAGA-GFP viability, ATP luminescence, 18 h. Potency, µM (titrated, usually from 46.1 µM), without a hit: at the highest dose activity change, negative = cytotoxicity, actives largely listed as cytotoxic
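CellTiter-Glo luminescence gave cytotoxicity after 18 hours at 37 degrees C. The cells were HepG2 CAGA-GFP in 1% FBS DMEM, stimulated with 500 pg/mL TGF-beta after compound addition. %Activity was normalised to no-cell wells (complete cell-killing) and DMSO (no toxicity), and curves were fitted and classified.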
Gal4-VP16 FLuc – VP16 counterscreen qHTS for inhibitors of ROR gamma transcriptional activity. Drosophila S2 Gal4-VP16 UAS-luciferase, luminescence, 20 h. hit rate 3.5% among 310,000. Potency, µM (titrated, usually from 53.6 µM), for inactives: at the highest dose activity, negative = inhibition, most hits filed as inhibitors;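 further: Gal4-VP16 expression switched on by copper sulfate through the metallothionein promoter; on the % scale 0 is the no-effect control and ±100 the full control effect; nearly all actives have a fitted effect of over 50% in size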
TGFb SMAD3 inh – qHTS for Inhibitors of TGF-b; hit rate 1.2% among 410,000; HepG2 CAGA-GFP TGF-b/SMAD3 reporter, GFP fluorescence, 18 h; TGF-beta stimulated, 500 pg/mL final; Potency, µM (titrated, usually from 46.1 µM), for the others: top-dose activity, negative = inhibition, hits mostly inhibitors; further: on the % scale 0 is the no-effect control and ±100 the full control effect; nearly all actives have a fitted effect of over 65% in size
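HEPG2 CAGA-GFP cells (1000/well, DMEM with 1% FBS) were pre-incubated 2 h at 37 degrees C, given compound by pin tool, then stimulated with TGF-beta at 500 pg/mL final for 18 h before per-cell GFP fluorescence imaging.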
ATXN2 expr inh – Primary qHTS for Inhibitors of ATXN expression; HEK-293 ATXN2-luciferase reporter, luminescence, 24 h; Potency, µM (top dose mostly 57 µM), for inactives: at the highest dose activity change, negative = inhibition, most hits filed as inhibitors; hit rate 0.72% among 360,000; AID 1745845, 2022; further: on the % scale 0 is the no-effect control and ±100 the full control effect; nearly all actives have a fitted effect of over 55% in size
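ATXN2-luciferase reporter cells (luciferase flanked by upstream and downstream ATXN2 gene portions) were treated 24 h at 37 °C with compounds at up to 57 uM. SteadyGlo luminescence gave expression; GF-AFC fluorescence gave viability.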
RORg inh – qHTS for inhibitors of ROR gamma transcriptional activity. Nuclear receptor ROR-gamma (Mus musculus), P51450. Drosophila S2 Gal4-RORgamma UAS-luciferase reporter, 20 h. Potency, µM (series often up to 53.6 µM), without a hit: top-dose activity change, negative = inhibition, actives largely listed as inhibitors. hit rate 5.4% among 310,000; further: on the % scale 0 is the no-effect control and ±100 the full control effect; nearly all actives have a fitted effect of over 60% in size
Target sequence (P51450 whole entry, looked up, the tested form may be a part): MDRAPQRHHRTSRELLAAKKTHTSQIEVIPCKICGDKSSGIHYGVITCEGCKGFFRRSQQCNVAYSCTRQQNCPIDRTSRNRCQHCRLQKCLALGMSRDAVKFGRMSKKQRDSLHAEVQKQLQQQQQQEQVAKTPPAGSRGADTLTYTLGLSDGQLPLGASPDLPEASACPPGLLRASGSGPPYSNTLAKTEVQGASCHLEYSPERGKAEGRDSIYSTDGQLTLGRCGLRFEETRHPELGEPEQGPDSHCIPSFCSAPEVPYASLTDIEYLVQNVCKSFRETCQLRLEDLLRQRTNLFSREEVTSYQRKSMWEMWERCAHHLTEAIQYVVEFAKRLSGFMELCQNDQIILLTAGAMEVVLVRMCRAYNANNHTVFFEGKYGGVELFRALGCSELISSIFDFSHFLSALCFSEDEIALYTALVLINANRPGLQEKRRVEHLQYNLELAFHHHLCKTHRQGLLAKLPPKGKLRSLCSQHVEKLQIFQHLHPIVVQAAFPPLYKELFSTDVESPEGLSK
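Luminescence from a UAS-regulated Photinus luciferase reporter in stably transfected Drosophila Schneider cells is measured; decreased signal marks ROR gamma inhibition. Fusion expression is induced by 700 uM copper sulfate for 20 hr.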
S2 tox – Viability Counterscreen for Primary qHTS for Inhibitors of ATXN expression; Potency, µM (top dose mostly 56.7 µM), usual class: cytotoxic; hit rate 0.49% among 400,000; AID 651635, 2014; S2 cells (HEK-293 line with an ATXN2-luciferase reporter) viability, CellTiter-Fluor protease fluorescence, 24 h; further: nearly all actives have a fitted effect of over 40% in size
* marks the source's active call; other numbers are inactive results; [ ] = another dose, or the depositor's remark. The call rests on the fitted dose curve; in most records, active means well fitted curve in the direction sought with a large enough effect; inconclusive means small, poorly fitted or top-dose-only effect, or another doubt; inactive means no such curve, though single readings can be large; an effect the other way counts as inactive or inconclusive. Potency means the concentration at half of the fitted maximal effect.

For COc1ccccc1C(NC(=O)C1CCN(CCc2ccc(Br)cc2)CC1)c1ccccn1 (stereo not drawn) the results were HepG2 viability -25%, TGFb SMAD3 inh -6%, ATXN2 expr inh -17% and S2 tox inactive.
For COc1cccc(C(=O)Oc2ccc(/C=N/Nc3ccc(C(=O)O)cc3)cc2OC)c1 the results were HepG2 viability -7%, Gal4-VP16 FLuc 2.2µM*, TGFb SMAD3 inh 1%, ATXN2 expr inh inconclusive, RORg inh -11%[1.91 µM] and S2 tox inactive.
For CC(C)Oc1ccc(CCC(=O)N/N=C/c2ccc3c(c2)OCO3)cc1 the results were HepG2 viability 1%, Gal4-VP16 FLuc -6%, TGFb SMAD3 inh 0%, ATXN2 expr inh -2%, RORg inh -12% and S2 tox inactive.
Screening S=c1[nH]nc(Cc2cccs2)n1-c1cccc2ccccc12 returned HepG2 viability -19%, Gal4-VP16 FLuc inconclusive, TGFb SMAD3 inh inconclusive, ATXN2 expr inh -2%, RORg inh 4µM* and S2 tox inactive.
COC(=O)c1ccc(CSc2nnc(SCc3ccc(C(=O)OC)o3)s2)o1 was read as HepG2 viability -8%, Gal4-VP16 FLuc 2%, TGFb SMAD3 inh -15%, ATXN2 expr inh 7%, RORg inh -9% and S2 tox inactive.
For Cc1ccc(S(=O)(=O)N(C)CC(=O)NNC(=O)CCS(=O)(=O)c2ccccc2)cc1 the results were HepG2 viability 10%, TGFb SMAD3 inh 0%, ATXN2 expr inh 3% and S2 tox inactive.
Screening O=C1CCCc2ccccc2N1Cc1ccccc1Cl returned HepG2 viability -37%, Gal4-VP16 FLuc -4%, TGFb SMAD3 inh inconclusive, ATXN2 expr inh -18%, RORg inh 4% and S2 tox inactive.
COc1ccc(C(=O)NC(=S)NCc2ccccc2)cc1OC was read as HepG2 viability -2%, Gal4-VP16 FLuc inconclusive, TGFb SMAD3 inh 3%, ATXN2 expr inh -6%, RORg inh 3.2µM* and S2 tox inactive.
Screening CCS(=O)(=O)N1CC(=O)N(c2ccc(Cl)cc2C)C(C)(C(=O)NC2CCCCC2)C1 (stereo not drawn) returned HepG2 viability 6% and TGFb SMAD3 inh 0%.
Screening CCCC(=O)Nc1ccc(-c2nc3cc(C)c(C)cc3o2)cc1 returned HepG2 viability -12%, Gal4-VP16 FLuc inconclusive, TGFb SMAD3 inh 3%, ATXN2 expr inh 97%, RORg inh 1.3µM* and S2 tox inactive.
CN(Cc1ccccc1F)C(=O)c1sccc1-c1ccccc1 was read as HepG2 viability -12%, Gal4-VP16 FLuc 4%, TGFb SMAD3 inh -13%, ATXN2 expr inh 10%, RORg inh 9% and S2 tox inactive.
For C=CCn1c(-c2ccco2)n[nH]c1=S the results were HepG2 viability -13%, Gal4-VP16 FLuc inconclusive, TGFb SMAD3 inh 0%, ATXN2 expr inh -5%, RORg inh 10µM* and S2 tox inactive.
For CCc1ccc(C2c3c(-c4ccccc4O)n[nH]c3C(=O)N2Cc2ccncc2)cc1 (stereo not drawn) the results were HepG2 viability -43%, TGFb SMAD3 inh inconclusive, ATXN2 expr inh -19% and S2 tox 25µM*.
`O=C(NCc1ccccc1Cl)c1ccc2oc(=O)n(Cc3ccccc3)c2c1` gave HepG2 viability -7%, TGFb SMAD3 inh 3%, ATXN2 expr inh 3% and S2 tox inactive.
For CC[C@@]1(O)C(=O)OCc2c1cc1n(c2=O)Cc2c-1nc1ccccc1c2/C=N/OC(C)(C)C the results were ATXN2 expr inh 0.0005µM* and S2 tox inactive.
`Cc1cccc(C)c1NC(=S)Nc1ccc(F)cc1` gave HepG2 viability -3%, Gal4-VP16 FLuc inconclusive, TGFb SMAD3 inh 4%, ATXN2 expr inh -19%, RORg inh 10µM* and S2 tox inconclusive.
Screening O=C(OCC(=O)C12CC3CC(CC(C3)C1)C2)c1ccc(O)cc1O returned HepG2 viability -64%, TGFb SMAD3 inh inconclusive, ATXN2 expr inh 14% and S2 tox inactive.

Source: PubChem BioAssay
